The list is not random: actives were taken first. Their share in the collection is about 3.8%.
697 NFkB inh: inhibitors of the PMA/ionomycin-induced NF-kB reporter in 697 B cells; 0.33% of 330,000 active; inhibition, % at 4 µM; 697 B-cell NF-kB luciferase reporter, 16 h; in the data active = inhibition above about 35%
Jurkat NFkB inh: lowers PMA/ionomycin-induced NF-kB signal in Jurkat cells; inhibition, % at 4 µM; AID 435003; 0.53% of 330,000 active; PMA/ionomycin-induced NF-kB luciferase reporter, luminescence; in the data active = inhibition above about 50%
Gli-Sufu block: antagonists of Gli-Sufu signaling | inhibition, % at 5 µM | Sufu-KO-LIGHT fibroblasts, Gli luciferase reporter luminescence | 0.74% of 340,000 active | AID 588413;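 active = inhibition above about 55%, limit read from the data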
Mdm2 MdmX PPI: disrupts the human Mdm2-MdmX interaction; 3% of 330,000 active; SaOS-2 split-luciferase Mdm2/MdmX complementation, luminescence; AID 485346; inhibition, % at 8 µM;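 active = inhibition of at least 50% at 8 µM in the primary screen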
Target sequence (O15151 whole entry, looked up): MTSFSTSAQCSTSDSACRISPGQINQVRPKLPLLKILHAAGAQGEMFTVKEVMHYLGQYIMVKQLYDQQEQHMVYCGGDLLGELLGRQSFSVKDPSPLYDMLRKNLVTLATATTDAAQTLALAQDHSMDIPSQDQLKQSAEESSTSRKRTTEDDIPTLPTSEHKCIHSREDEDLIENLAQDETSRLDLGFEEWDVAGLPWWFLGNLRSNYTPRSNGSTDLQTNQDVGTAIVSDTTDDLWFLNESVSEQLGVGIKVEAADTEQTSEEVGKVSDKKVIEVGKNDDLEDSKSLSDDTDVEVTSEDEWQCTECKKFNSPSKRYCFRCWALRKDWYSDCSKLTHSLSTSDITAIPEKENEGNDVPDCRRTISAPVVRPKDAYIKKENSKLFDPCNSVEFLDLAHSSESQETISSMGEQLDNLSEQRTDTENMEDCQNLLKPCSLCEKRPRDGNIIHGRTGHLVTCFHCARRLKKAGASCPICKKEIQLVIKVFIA
Target sequence (Q00987 whole entry, looked up): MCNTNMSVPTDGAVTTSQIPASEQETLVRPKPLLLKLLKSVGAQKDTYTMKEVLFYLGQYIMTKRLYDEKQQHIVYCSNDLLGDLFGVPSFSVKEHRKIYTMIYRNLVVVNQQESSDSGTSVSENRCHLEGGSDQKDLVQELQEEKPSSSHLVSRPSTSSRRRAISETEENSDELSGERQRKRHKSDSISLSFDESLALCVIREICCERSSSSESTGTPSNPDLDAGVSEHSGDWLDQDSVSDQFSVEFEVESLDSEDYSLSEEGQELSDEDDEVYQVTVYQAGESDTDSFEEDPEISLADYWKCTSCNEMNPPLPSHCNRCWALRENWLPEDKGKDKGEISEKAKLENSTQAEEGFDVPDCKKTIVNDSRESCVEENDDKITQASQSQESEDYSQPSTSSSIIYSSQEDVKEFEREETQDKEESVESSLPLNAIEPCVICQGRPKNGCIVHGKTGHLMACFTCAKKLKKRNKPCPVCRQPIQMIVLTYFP
Shn3 inh set2: inhibitors of Schnurri-3 3'UTR reporter in osteoblasts | Clone20 osteoblast Shn3 3'UTR firefly luciferase, 24 h | inhibition, % at 12.5 µM | 0.52% of 360,000 active;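 active = mean inhibition of at least 75% with every replicate also reaching 75%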
Mdm2 MdmX conf: human Mdm2/MdmX binding inhibition, confirmed | shares compounds with Mdm2 MdmX PPI | luminescent assay | inhibition, % at 8 µM | 55% of 10,000 active | AID 489028; in the data active = inhibition above about 40%
FLuc counter: counter-screen for Mdm2/MdmX inhibitors: full-length luciferase. shares compounds with Mdm2 MdmX PPI. SaOS-2 full-length luciferase counterscreen, luminescence. inhibition, % at 8 µM. 77% of 6,200 active;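 active = mean inhibition at 8 µM reaching about 37%, which flags the compound as non-specific, limit read from the data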;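 note: p53-null SaOS-2 cells with luciferase driven by a doxycycline-inducible promoter; compound on cells about two nights before reading with doxycycline added after day one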
Each line names hits and unclear results; the compound was inactive in the other large screens (follow-up assays come after a bar, where shown).

COc1ccc(Cn2cccc(NC(=O)Nc3cccc(C#N)c3)c2=O)cc1	Mdm2 MdmX PPI 66.8 | Mdm2 MdmX conf inactive
O=C(/C=C/c1ccc(Cl)cc1)c1ccc([N+](=O)[O-])o1	Mdm2 MdmX PPI 98, Shn3 inh set2 97 | Mdm2 MdmX conf 100 | FLuc counter inactive
C#CCN1C=C(C(=O)OCC)C(C)N(Cc2ccccc2I)S1(=O)=O (centres undefined)	Mdm2 MdmX PPI 55 (no result: Jurkat NFkB inh) | Mdm2 MdmX conf 49 | FLuc counter 51
CCN(C[C@H]1N[C@@](C)(C(=O)OC)[C@H]2C(=O)N(C)C(=O)[C@@H]12)S(=O)(=O)c1ccc(F)cc1	none
O=C(Nc1cccc2c1CCCC2)c1ccc(Cl)c([N+](=O)[O-])c1	Mdm2 MdmX PPI 55.9 | Mdm2 MdmX conf inactive
O=C(NCC(=O)N1CCCC1)NN=Cc1ccccc1O	none (no result: 697 NFkB inh, Jurkat NFkB inh, Gli-Sufu block, Mdm2 MdmX PPI)
CCCCCc1cc(=O)oc2c(C(CCN3CCCC(C)C3)c3ccc(N(C)C)cc3)c(OC)cc(OC)c12 (centres undefined)	Mdm2 MdmX PPI 96 | Mdm2 MdmX conf inactive
CSc1ccc(NC(=O)NN(c2ccccc2)C2CCS(=O)(=O)C2)cc1 (centres undefined)	none (no result: 697 NFkB inh, Jurkat NFkB inh, Gli-Sufu block, Mdm2 MdmX PPI)
O=C1CCNc2cc3ccccc3cc21	Mdm2 MdmX PPI 65 | Mdm2 MdmX conf 61 | FLuc counter 49
COc1cc(NC(=O)c2oc3ccccc3c2C)ccc1NC(=O)c1ccco1	Mdm2 MdmX PPI 63 | Mdm2 MdmX conf inactive | FLuc counter 56
O=C(Cn1nc(-c2ccccc2)c2ccccc2c1=O)Nc1ccc(O)cc1	none
CC(C)(C)CC(=O)Nc1nnc(C(F)(F)F)s1	none
O=C(/C=C/c1ccc2ccccc2n1)N1CCN(S(=O)(=O)c2ccc(F)cc2)CC1	Mdm2 MdmX PPI 61.0 | Mdm2 MdmX conf 76.1 | FLuc counter inactive
COCCn1c(SCC(=O)Nc2ccc(C(N)=O)cc2)nc2c([nH]c3ccccc32)c1=O	Mdm2 MdmX PPI 74 | Mdm2 MdmX conf inactive | FLuc counter 52
O=C(/C=C/c1ccc2ccccc2n1)N1CCN(S(=O)(=O)c2ccccc2F)CC1	Mdm2 MdmX PPI 75.6 | Mdm2 MdmX conf 79.8 | FLuc counter inactive
Cn1c(N)c(C(=O)COC(=O)c2cc(S(=O)(=O)N3CCOCC3)ccc2F)c(=O)n(C)c1=O	Mdm2 MdmX PPI 82.0 | Mdm2 MdmX conf inactive
COC(=O)C1(C)NC(c2cccc(C)c2)C2C(=O)N(c3ccccc3)C(=O)C21 (centres undefined)	none (no result: 697 NFkB inh, Jurkat NFkB inh, Gli-Sufu block, Mdm2 MdmX PPI)
CC(=O)N1CCC2(CC1)C/C(=N\NC(=S)Nc1ccccc1F)c1cc(O)ccc1O2	Mdm2 MdmX PPI 67 | Mdm2 MdmX conf inactive | FLuc counter 96
O=C(C1=C[C@H](c2ccc(Br)cc2)C[C@H](OCCCCO)O1)N1CCN(Cc2ccc3c(c2)OCO3)CC1	none
Fc1ccc(-c2cn3ccccc3n2)cc1	none
COc1cc(C(=O)Nc2ccc3nc(N4CCN(C)CC4)cc(C)c3c2)cc(OC)c1OC	Mdm2 MdmX PPI 53 | Mdm2 MdmX conf inactive
COc1cccc(N2CCN(S(=O)(=O)c3ccc4c(c3)NC(=O)CS4)CC2)c1	none
O=C(c1cn(-c2ccccc2)nc1-c1cccs1)N1CCN(c2ccccc2)CC1	Mdm2 MdmX PPI 58.8 | Mdm2 MdmX conf 48.0 | FLuc counter 64.0
CC(NC(=O)CN(Cc1ccccc1)S(=O)(=O)c1ccccc1)c1cccnc1 (centres undefined)	none
Oc1ccc(CNc2ccccc2F)c2cccnc12	Mdm2 MdmX PPI 89 | Mdm2 MdmX conf 85 | FLuc counter inactive
CC[C@@]1(c2ccccc2)C(=O)N(C(=O)OC)N1C(=O)OC	none
COc1ccc2nc(NC(=O)CSc3nnc(C)s3)sc2c1	Mdm2 MdmX PPI 80.0 | Mdm2 MdmX conf inactive
CSc1ccc(C2C(C#N)=C(N)Oc3cc4c(cc32)OCO4)cc1 (centres undefined)	Mdm2 MdmX PPI 69 | Mdm2 MdmX conf 60 | FLuc counter 60
CCCS(=O)(=O)NC(=O)C1(C)CCCN(C(=O)c2ccc(C#N)cc2)C1 (centres undefined)	none (no result: 697 NFkB inh, Jurkat NFkB inh, Gli-Sufu block, Mdm2 MdmX PPI)
Cc1cc(NC(=O)CSc2nnc(-c3ccncc3)n2C)n(-c2ccccc2)n1	none
O=C(CCC(=O)N1CCOc2ccc(Cl)cc21)NCCCN1CCC(Cc2ccccc2)CC1	Mdm2 MdmX PPI 83 | Mdm2 MdmX conf 50 | FLuc counter 95
COc1ccc(CN2CCC2(C)C(=O)NCCc2c[nH]c3ccccc23)c2ccccc12 (centres undefined)	none (no result: 697 NFkB inh, Jurkat NFkB inh, Gli-Sufu block, Mdm2 MdmX PPI)
O=[N+]([O-])c1ccc(N=Nc2c(O)[nH]c3ccc(F)cc23)cc1	Mdm2 MdmX PPI 54.2 | Mdm2 MdmX conf inactive
COc1ccc(-c2n[nH]c(C)c2-c2ccc(Cl)cc2)c(O)c1OC	Mdm2 MdmX PPI 87 | Mdm2 MdmX conf 73 | FLuc counter 39
COCCN(C(=O)COC(=O)/C=C/c1ccc2ccccc2n1)c1c(N)n(Cc2ccccc2)c(=O)[nH]c1=O	Mdm2 MdmX PPI 54 | Mdm2 MdmX conf inactive
O=C(CSc1nc(C2CC2)nc2ccccc12)N1CCc2ccccc21	none (no result: 697 NFkB inh, Jurkat NFkB inh, Mdm2 MdmX PPI)
CC(C)CC(NC(=O)c1ccc(Cl)cc1)C(=O)OCC(=O)c1ccc2c(c1)NC(=O)CO2 (centres undefined)	Mdm2 MdmX PPI 95, Shn3 inh set2 87 | Mdm2 MdmX conf 94 | FLuc counter inactive
O=c1cc(-c2ccc(O)cc2)oc2ccc3ccccc3c12	Mdm2 MdmX PPI 68, Shn3 inh set2 inconclusive | Mdm2 MdmX conf 66 | FLuc counter 75
CC(NCC(O)COc1ccc2ccccc2c1)c1ccccc1 (centres undefined)	none
COc1cc(OC)cc(C(=O)NNC(=O)c2ccc3c(c2)OCCO3)c1	none
Cc1cc(C(=O)CSc2nnc(-c3ccc(F)cc3)o2)c(C)n1CC1COc2ccccc2O1 (centres undefined)	Mdm2 MdmX PPI 62 | Mdm2 MdmX conf inactive
Cc1nn(Cc2ccccc2Cl)c2sc(C(=O)Nc3ccccc3N3CCOCC3)cc12	Mdm2 MdmX PPI 55 | Mdm2 MdmX conf 61 | FLuc counter 61
Cc1cc(Nc2ccccc2C(=O)O)n2ncnc2n1	none (no result: 697 NFkB inh, Jurkat NFkB inh, Gli-Sufu block, Mdm2 MdmX PPI)
COc1ccc(/C=C/c2nc3ccccc3c(=O)o2)cc1	Gli-Sufu block 71, Mdm2 MdmX PPI 88 | Mdm2 MdmX conf 84 | FLuc counter 63
COc1ccc(C(C)NCCC(c2ccc(OC(C)C)cc2)c2ccccc2OC)cc1 (centres undefined)	Mdm2 MdmX PPI 99 | Mdm2 MdmX conf 69 | FLuc counter 56
Cc1cccc2cc(C#N)c(SCCN3CCCCC3)nc12	none (no result: Shn3 inh set2)
O=C(Nc1cccnc1)c1cn(-c2ccccc2)nc1-c1cccs1	none
COc1ccc(-c2noc(-c3csc([C@@H]4O[C@H](CO)[C@H](O)[C@H](O)[C@H]4O)n3)n2)cc1OC	none (no result: 697 NFkB inh, Jurkat NFkB inh, Gli-Sufu block, Mdm2 MdmX PPI)
COc1cc(SC)ccc1C(=O)Nc1ncc(Cl)cc1Cl	none
Cc1cc(C)c2c(N)c(C(=O)Nc3c(C)n(C)n(-c4ccccc4)c3=O)sc2n1	none
COc1ccc(CN2CCNC(=O)C2CC(=O)NCc2csc(C)n2)c(F)c1 (centres undefined)	none

Compound activity: PubChem BioAssay, several laboratories
